Drawing on PubChem BioAssay (Tox21), this text covers Potency, outcome and max response for 13 molecules.

Assay [1] can be described thus: qHTS assay to identify small molecule agonists of the AP-1 signaling pathway - cell viability counter screen (AID 1159525; calls by dose curve; further: nearly all actives have a fitted effect of over 55% in size; further: potency means the concentration at half of the fitted maximal effect). In short, it runs like this:
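AP-1-bla ME-180 cells in Opti-MEM with 0.5% dialyzed FBS, compound exposure 5 h at 37 C in 15-point titration. Viability read in the same wells as ATP content by CellTiter-Glo luminescence, normalised to tetra-n-octylammonium bromide and DMSO controls.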

The target of assay [2] is Nuclear receptor subfamily 1 group I member 3 (Homo sapiens) (UniProt Q14994). In words: qHTS assay to identify small molecule antagonists of the constitutive androstane receptor (CAR) signaling pathway (AID 1224838). Further: nearly all actives have a fitted effect of over 40% in size. Further: potency means the concentration at half of the fitted maximal effect. The method in brief:
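Compounds were titrated across 15 concentrations onto HepG2 cells double-stably expressing hCAR and a CYP2B6-2.2kb reporter, together with 50 nM CITCO (final). After 24 h at 37 C, luciferase activity was measured by luminescence.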
(In general: In qHTS, concentration-response curves come from the screen itself.)

Assay [3] in a line: qHTS RealTime-Glo MT Cell Viability Assay in HepG2 cells - 40 hour (AID 1224870). Further: nearly all actives have a fitted effect of over 50% in size. Further: potency means the concentration at half of the fitted maximal effect. The method in brief:
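HepG2 cells (600/well) mixed with RealTime-Glo MT reagent, settled 5 h at 37 C/5% CO2 before compound addition. Nonlytic NanoLuc luminescence from viable-cell prosubstrate reduction read repeatedly during 40 h treatment at 37 C.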

A short description of assay [4]: A CellTox Green Cytotoxicity Assay to monitor cytotoxicity in HEK293 cells - 40 hour (AID 1224871). Further: nearly all actives have a fitted effect of over 45% in size. Further: potency means the concentration at half of the fitted maximal effect. In short, it runs like this: (§1)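 Cytotoxicity was tracked continuously in HEK293 cells by a DNA-binding dye excluded from viable cells. Compounds were transferred in DMSO 5 h after seeding; fluorescence was recorded at intervals up to 40 h.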
The nature of assay [5]: A CellTox Green Cytotoxicity Assay to monitor cytotoxicity in HepG2 cells - 16 hour (AID 1224876). Further: nearly all actives have a fitted effect of over 45% in size. Further: potency means the concentration at half of the fitted maximal effect. The method in brief:
(§2)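 Real-time, homogeneous cytotoxicity readout: dead-cell DNA staining by CellTox Green in HepG2 monolayers, fluorescence measured at timed intervals up to 40 h of continuous compound exposure.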

Assay [6] in a line: qHTS RealTime-Glo MT Cell Viability Assay in HepG2 cells - 32 hour (AID 1224877). Further: nearly all actives have a fitted effect of over 55% in size. Further: potency means the concentration at half of the fitted maximal effect. In short, it runs like this:
(§3)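 HepG2 cells (600/well) were dispensed with RealTime-Glo reagents, incubated 5 h at 37 °C, then treated with compounds in DMSO for up to 40 h. Nonlytic NanoLuc luminescence reflecting viable cells was read at each stated time point.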

A short description of assay [7]: A CellTox Green Cytotoxicity Assay to monitor cytotoxicity in HEK293 cells - 16 hour (AID 1224888). Further: nearly all actives have a fitted effect of over 35% in size. Further: potency means the concentration at half of the fitted maximal effect. In short, it runs like this: as §1
Assay [8] is described as follows: qHTS RealTime-Glo MT Cell Viability Assay in HepG2 cells - 0 hour (AID 1224889). Further: on the % scale 0 is the no-effect control and ±100 the full control effect; nearly all actives have a fitted effect of over 50% in size. The method in brief:
as §3

Assay [9] in a line: A CellTox Green Cytotoxicity Assay to monitor cytotoxicity in HepG2 cells - 8 hour (AID 1224890). Further: nearly all actives have a fitted effect of over 45% in size. Further: potency means the concentration at half of the fitted maximal effect. In short, it runs like this:
as §2

A short description of assay [10]: qHTS assay to identify small molecule antagonists of the estrogen receptor alpha (ER-alpha) signaling pathway using the BG1 cell line in the presence of 0.1 nM 17-beta-estradiol - cell viability counter screen (AID 1259241). Further: on the % scale 0 is the no-effect control and ±100 the full control effect; nearly all actives have a fitted effect of over 40% in size. The method in brief: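 VM7Luc4E2, 4,000 cells/well, phenol red-free medium + 10% charcoal-stripped FBS; 24 hr plating; cpd + 0.1 nM E2 final, 22 hr 37C/5% CO2; CellTiter-Fluor 30 min, fluorescence.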

Assay [11] can be described thus: qHTS assay to identify small molecule antagonists of the androgen receptor (AR) signaling pathway using the MDA cell line in the presence of 0.5 nM R1881 - cell viability counter screen (AID 1259242). Further: on the % scale 0 is the no-effect control and ±100 the full control effect; nearly all actives have a fitted effect of over 45% in size. In short, it runs like this: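 Cytotoxicity toward MDA-kb2 cells is measured by CellTiter-Fluor live-cell protease fluorescence after 16 hr compound exposure at 37C in the presence of 0.5 nM R1881 stimulator.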

Assay [12] can be described thus: qHTS assay to identify small molecule HDAC inhibitors - cell viability counter screen (AID 1259365). Further: series mostly up to about 92 µM; on the % scale 0 is the no-effect control and ±100 the full control effect; nearly all actives have a fitted effect of over 50% in size. In short, it runs like this:
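Luminescence from CellTiter-Glo, developed 30min at room temperature, reports viability of wild-type HCT-116 cells treated 2hr with compounds at 37 C and 5% CO2 after overnight plating.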

A short description of assay [13]: qHTS assay to identify small molecule antagonists of the sonic hedgehog signaling (Shh) pathway (AID 1259369; calls by dose curve). The method in brief: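 Inhibition of Shh signalling is measured as reduced Gli1-response-element firefly luciferase output in an NIH/3T3-derived stable reporter clone stimulated with conditioned medium for 24hr.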
Assay [14] in a line: qHTS assay to identify small molecule agonists or antagonists of the thyroid stimulating hormone receptor (TSHR) signaling pathway - wild type cell line counter screen (AID 1259384; calls by dose curve; further: on the % scale 0 is the no-effect control and ±100 the full control effect). In short, it runs like this:
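Wild-type Hek293 cells, 800/well, 18 h at 37C, then compound with Ro20-1724 for 30 min RT. cAMP by HTRF (cAMP-d2/anti-cAMP cryptate), 1 h RT, fluorescence read. 15 concentrations, triplicates.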

The target of assay [15] is Voltage-gated inwardly rectifying potassium channel KCNH2 (Homo sapiens) (UniProt Q12809). In words: Human Ether-a-go-go-Related Gene (hERG) channel small molecule antagonists: fluorescence cell-based qHTS assay (AID 1671200). Further: nearly all actives have a fitted effect of over 50% in size. Further: potency means the concentration at half of the fitted maximal effect. The method in brief: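 Channel function was assessed by thallium flux. Cells seeded the previous day and kept at 37 C took up FluxOR II dye over 1 h in the dark at room temperature, then sat another 10 min before stimulation.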
Sequence of Voltage-gated inwardly rectifying potassium channel KCNH2 (Homo sapiens) (Q12809 whole entry, looked up): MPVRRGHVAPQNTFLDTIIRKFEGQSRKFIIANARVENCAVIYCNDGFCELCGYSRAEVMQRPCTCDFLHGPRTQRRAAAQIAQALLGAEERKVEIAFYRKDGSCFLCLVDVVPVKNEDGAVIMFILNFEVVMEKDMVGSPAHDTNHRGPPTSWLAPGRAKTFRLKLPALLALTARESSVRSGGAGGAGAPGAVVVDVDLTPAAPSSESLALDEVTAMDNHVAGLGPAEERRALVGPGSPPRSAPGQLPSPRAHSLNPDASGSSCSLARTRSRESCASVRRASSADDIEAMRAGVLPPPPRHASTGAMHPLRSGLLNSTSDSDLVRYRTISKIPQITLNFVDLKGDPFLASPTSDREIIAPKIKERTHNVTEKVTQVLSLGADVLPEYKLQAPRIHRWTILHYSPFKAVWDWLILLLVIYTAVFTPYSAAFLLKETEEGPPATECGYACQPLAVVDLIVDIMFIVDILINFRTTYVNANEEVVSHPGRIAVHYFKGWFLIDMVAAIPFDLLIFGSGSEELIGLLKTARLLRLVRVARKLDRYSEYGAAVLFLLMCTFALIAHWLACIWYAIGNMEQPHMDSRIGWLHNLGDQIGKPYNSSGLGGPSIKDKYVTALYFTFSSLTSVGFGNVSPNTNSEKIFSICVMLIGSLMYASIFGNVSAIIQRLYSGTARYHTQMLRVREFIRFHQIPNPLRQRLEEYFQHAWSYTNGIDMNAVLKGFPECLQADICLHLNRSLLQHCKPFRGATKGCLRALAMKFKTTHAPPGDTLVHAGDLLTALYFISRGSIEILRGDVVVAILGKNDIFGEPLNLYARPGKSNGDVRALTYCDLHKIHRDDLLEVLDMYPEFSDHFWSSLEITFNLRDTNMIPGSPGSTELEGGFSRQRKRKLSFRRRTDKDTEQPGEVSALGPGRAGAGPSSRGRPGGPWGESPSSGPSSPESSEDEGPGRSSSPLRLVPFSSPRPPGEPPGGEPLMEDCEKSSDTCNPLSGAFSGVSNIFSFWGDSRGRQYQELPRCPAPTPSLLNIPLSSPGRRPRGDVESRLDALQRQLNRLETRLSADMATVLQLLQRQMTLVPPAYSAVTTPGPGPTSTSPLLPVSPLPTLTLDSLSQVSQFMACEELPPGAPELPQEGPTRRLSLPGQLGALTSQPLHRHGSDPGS
(The hERG channel carries a current that helps repolarise heart muscle cells.)

Assay [16] is described as follows: qHTS RealTime-Glo MT Cell Viability Assay in HEK293 cells - 0 hour (AID 1224880). The method in brief:
(§4)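 Nonlytic bioluminescent viability monitoring. HEK293 at 600 cells/well with reagent; 5 h settle; compound transfer by pintool; plates held at 37 C and read at set time points.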

For assay [17], the target named is Cytochrome P450 1A2 (Homo sapiens) (UniProt P05177). In words: Cytochrome P450 Family 1 Subfamily A Member 2 (CYP1A2) small molecule antagonists: luciferase reporter qHTS assay (AID 1671199). Further: nearly all actives have a fitted effect of over 50% in size. Further: potency means the concentration at half of the fitted maximal effect. The method in brief:
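Inhibition of CYP1A2 conversion of proluciferin to luciferin, detected by luminescence. Reaction run 1 h at room temperature with NADPH regeneration after brief compound preincubation.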
(In general: A reporter such as luciferase makes a cellular process visible.)

Assay [18] is described as follows: qHTS assay to identify small molecule agonists of the estrogen related receptor signaling pathway with the pleiotropic PPARgamma coactivator (PGC) (AID 1224823). Further: on the % scale 0 is the no-effect control and ±100 the full control effect. In short, it runs like this:
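Cell-based luciferase assay in the NTP-supplied PGC/ERR line, 2,000 cells/well; 18 h compound exposure at 37 C, luminescence after One-Glo.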

The nature of assay [19]: qHTS RealTime-Glo MT Cell Viability Assay in HEK293 cells - 40 hour (AID 1224874). Further: nearly all actives have a fitted effect of over 50% in size. Further: potency means the concentration at half of the fitted maximal effect. On max response: on the % scale 0 is the no-effect control and ±100 the full control effect. Particulars: RealTime-Glo luminescence; max response: active compounds read low. In short, it runs like this:
as §4

Assay [20] can be described thus: qHTS assay for small molecule agonists of the p53 signaling pathway (AID 651631; calls by dose curve; further: nearly all actives have a fitted effect of over 15% in size; further: potency means the concentration at half of the fitted maximal effect). The method in brief:
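Read-out is beta-lactamase FRET fluorescence measured 2 h after substrate addition at room temperature, in HCT-116 cells with a p53 response element-driven reporter exposed to compounds for 16 h at 37 °C.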

Values without a mark were called inactive. Inconclusive results are not listed. Active and inactive are the calls of the source. Unless noted, the call rests on the fitted dose curve; in most records, active means well fitted curve in the direction sought with a large enough effect in the repeat runs; inconclusive means weak or mixed curves; inactive means no such curve, though single readings can be large; an effect the other way counts as inactive or inconclusive.

Sequence of Cytochrome P450 1A2 (Homo sapiens) (P05177 whole entry, looked up): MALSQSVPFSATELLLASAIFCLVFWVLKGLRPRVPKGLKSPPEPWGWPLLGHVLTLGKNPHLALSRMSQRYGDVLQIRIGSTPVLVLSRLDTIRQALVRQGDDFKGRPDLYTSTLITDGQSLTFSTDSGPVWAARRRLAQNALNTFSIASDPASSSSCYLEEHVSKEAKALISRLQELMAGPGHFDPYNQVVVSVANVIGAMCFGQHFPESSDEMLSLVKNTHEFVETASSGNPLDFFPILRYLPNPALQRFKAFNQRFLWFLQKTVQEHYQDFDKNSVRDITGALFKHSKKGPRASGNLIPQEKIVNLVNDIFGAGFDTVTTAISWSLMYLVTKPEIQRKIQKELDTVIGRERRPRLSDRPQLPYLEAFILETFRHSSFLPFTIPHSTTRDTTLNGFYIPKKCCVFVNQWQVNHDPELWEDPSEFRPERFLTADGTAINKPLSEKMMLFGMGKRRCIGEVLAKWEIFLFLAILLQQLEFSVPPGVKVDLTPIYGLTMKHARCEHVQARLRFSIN
Sequence of Nuclear receptor subfamily 1 group I member 3 (Homo sapiens) (Q14994 whole entry, looked up): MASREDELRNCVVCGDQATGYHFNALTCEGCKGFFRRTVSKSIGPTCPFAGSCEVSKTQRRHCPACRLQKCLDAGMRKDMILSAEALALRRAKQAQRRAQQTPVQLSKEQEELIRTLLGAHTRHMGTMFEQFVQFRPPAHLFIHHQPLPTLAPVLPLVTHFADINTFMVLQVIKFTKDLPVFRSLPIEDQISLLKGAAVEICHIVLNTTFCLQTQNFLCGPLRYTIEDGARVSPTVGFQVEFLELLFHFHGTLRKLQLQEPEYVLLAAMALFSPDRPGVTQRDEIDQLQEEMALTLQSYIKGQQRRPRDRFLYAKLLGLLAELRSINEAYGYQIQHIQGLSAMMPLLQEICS

For `OC(Cc1ccccc1Cl)(Cn1[nH]cnc1=S)C1(Cl)CC1` (stereo not drawn), the Potency entry in assay [1], in assay [2], in assay [3], in assay [4], in [5] and in [6] was “inactive” in each case. Also, the Potency result in assay [7], in assay [8], in assay [9], in [10], in assay [11] and in assay [15] was “inactive” in each case. The call in [12] and in [14] was inactive. Besides, in assay [13], the Potency was 38.6 µM (active).

On to `ClC1=C(Cl)[C@]2(Cl)[C@@H]3[C@@H](Cl)[C@H]4O[C@H]4[C@@H]3C1(Cl)C2(Cl)Cl`, for which the Potency in [1] was 49 µM (active); in assay [4], 54.9 µM (active); in assay [13], 48.6 µM (active); in assay [15] it was 54.9 µM (active). Moreover, the Potency entry in assay [2], in [8], in [10], in assay [11] and in assay [17] was “inactive” throughout. In addition, the molecule was classed as inactive in assay [16] and in assay [12].

In the case of `Nc1ccc([N+](=O)[O-])cc1`, the Potency in assay [1] is 38.9 µM (active); in assay [4], 38.9 µM (active); in [19] it was 38.9 µM (active); in assay [9], 43.6 µM (active); in assay [13], 27.3 µM (active); in [17], 39.9 µM (active). The Potency result in assay [18], in assay [2], in assay [3], in assay [6] and in assay [8] was “inactive” throughout. In addition, the molecule was called inactive in assay [16], in assay [12] and in assay [14].

For the molecule `CCCCC(CC)COC(=O)c1ccc(C(=O)OCC(CC)CCCC)cc1` (stereo not drawn), the Potency result in assay [20] was “inactive”.

For `CCCCC(CC)COC(=O)CCCCC(=O)OCC(CC)CCCC` (stereo not drawn), in assay [20], the Potency entry was “inactive”.

With `COCCOC(=O)c1ccccc1C(=O)OCCOC`, the Potency entry in [20] is “inactive”.

Take `Cc1nnc2n1-c1sc(CCc3ccc(CC(C)C)cc3)cc1C(c1ccccc1Cl)=NC2C` (stereo not drawn): the Potency in assay [1] was 26.8 µM (active); in [4], 23.9 µM (active); in [19] it was 9.52 µM (active); in [13] it was 21.1 µM (active); in [15] it was 15.1 µM (active). Also, the Potency entry in assay [2], in [5], in assay [7], in assay [8], in [9] and in assay [10] was “inactive” each time. The Potency entry in assay [17] is “inactive”. For the same molecule, the molecule was classed as inactive in assay [12] and in [14].

In the case of `Cc1ccc(N(SC(F)(Cl)Cl)S(=O)(=O)N(C)C)cc1`, the Potency in [20] was 6.11 µM (active); in assay [1], 30.9 µM (active); in assay [2], 27.3 µM (active); in [3] it was 9.77 µM (active); in assay [4] it was 4.9 µM (active); in assay [19] it was 5.49 µM (active). Besides, the Potency in assay [5] is 17.4 µM (active); in assay [6], 9.77 µM (active); in assay [7], 24.5 µM (active); in [13], 2.73 µM (active); in [17], 22.4 µM (active); in assay [15] it was 21.9 µM (active). For the same molecule, the outcome in [16] and in assay [14] was inactive. Moreover, the Potency entry in assay [8], in assay [9] and in [10] was “inactive” throughout.

For the molecule `CNC(=O)Oc1cc(C)c(SC)c(C)c1`, the Potency entry in [1], in assay [2], in assay [3], in [5], in [6] and in [8] was “inactive” throughout. Moreover, the Potency entry in [9], in assay [10], in assay [11] and in assay [15] was “inactive” in each case. The call in assay [16], in assay [12] and in assay [14] was inactive. In addition, the Potency in assay [7] was 21.9 µM (active); in [13], 8.63 µM (active); in assay [17] it was 6.33 µM (active).

In the case of `N#Cc1cc([N+](=O)[O-])ccc1N`, the Potency result in assay [1], in [2], in [3], in assay [4], in assay [5] and in assay [6] was “inactive” in each case. The Potency result in assay [7], in assay [8], in [9], in assay [10], in assay [11] and in assay [15] was “inactive” in each case. Besides, the max response in assay [19] is -6.49%. Also, the molecule was classed as inactive in assay [16], in assay [12] and in [14]. In assay [17], the Potency is 35.6 µM (active).

Regarding `CC1COC(Cn2cncn2)(c2ccc(Oc3ccc(Cl)cc3)cc2Cl)O1` (stereo not drawn), the Potency entry in [1], in assay [5], in assay [7], in [9] and in [10] was “inactive” throughout. For the same molecule, the Potency in assay [4] is 49 µM (active); in assay [19] it was 17.4 µM (active); in assay [13], 3.44 µM (active); in assay [17], 25.2 µM (active); in assay [15], 21.9 µM (active). Further, the molecule was called inactive in [16], in assay [12] and in assay [14].

Regarding `Cc1c(N)cccc1[N+](=O)[O-]`, the Potency result in assay [20] was “inactive”.

With `O=C1OC(=O)c2c(Cl)c(Cl)c(Cl)c(Cl)c21`, the Potency result in assay [20] and in assay [2] was “inactive” throughout.
